# Measurements published in PubChem BioAssay AID488940 (National Center for Advancing Translational Sciences (NCATS), 2010).
# Calls of active or inactive are those of the source. Calls follow the shape of the full dose curve.
# Biological target: DNA repair nuclease/redox regulator APEX1 (Homo sapiens) (UniProt P27695)
# Assay: Radiotracer Incision Assay (RIA) for Inhibitors of Human Apurinic/apyrimidinic Endonuclease 1 (APE1)
# Details: Recombinant APE1, radiolabeled AP-DNA incision, gel
# Text: The apurinic/apyrimidinic endonuclease APE1 is the primary mammalian enzyme responsible for the removal of abasic (or AP) sites in DNA and functions centrally in the base excision DNA repair (BER) pathway. […] Thus, targeting APE1 could improve the efficacy of current treatment paradigms by promoting selective sensitization or protection of diseased and normal cells, respectively. This secondary Radiotracer Incision Assay was implemented to validated hits from the primary screen (AID 2517).
# Recombinant wild type APE1 protein was purified as previously described (Erzberger et al., NAR, 1998). Fifty pg of APE1 (~140 pM) was incubated without (positive control containing 1% DMSO) or with 100 microM of the indicated inhibitor at room temperature in RIA buffer (50 mM Tris pH 7.5, 25 mM NaCl, 1mM MgCl2, 1 mM DTT, 0.01% Tween -20) for 15 min. One-half pmol of 32P 5'-radiolabeled AP-DNA substrate (18 mer) was added to a 10 microL final volume (see Wilson et al., JBC, 1995), and the reactions were incubated at 37 °C for 5 min and stopped by adding stop buffer (0.05% Bromophenol blue/ Xylene cyanol dissolved in 95% formamide, 20 mM EDTA) and heating at 950C for 10 min. Intact substrate was separated from incised product on a 15% polyacrylamide denaturing gel in tris boric acid EDTA buffer. Following electrophoresis, the gel was subjected to standard phosphoimager analysis using the ImageQuant 5.2 software, and the percent incision activity (amount of substrate converted to product) was calculated.
# Chain of DNA repair nuclease/redox regulator APEX1 (Homo sapiens) (P27695 whole entry, looked up): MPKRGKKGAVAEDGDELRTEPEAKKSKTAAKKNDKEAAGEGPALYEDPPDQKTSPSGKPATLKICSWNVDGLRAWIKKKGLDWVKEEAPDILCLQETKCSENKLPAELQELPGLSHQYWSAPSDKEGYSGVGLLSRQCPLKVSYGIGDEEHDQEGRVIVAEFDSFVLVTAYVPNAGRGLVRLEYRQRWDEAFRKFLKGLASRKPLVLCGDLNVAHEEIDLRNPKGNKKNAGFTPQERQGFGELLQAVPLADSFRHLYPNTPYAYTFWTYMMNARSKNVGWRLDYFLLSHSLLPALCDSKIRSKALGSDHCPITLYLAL
row,Structure (SMILES),Potency
1,CC(=O)Nc1sc2c(c1-c1nc3ccccc3s1)CCCN(C(C)C)C2,14 µM (active)
2,CC(=O)Nc1sc2c(c1-c1nc(-c3ccccc3)cs1)CCN(C(C)C)C2,3 µM (active)
3,CC(=O)Nc1sc2c(c1-c1nc3ccccc3o1)CCN(C(C)C)C2,13 µM (active)
4,CC(=O)Nc1sc2c(c1-c1nc3ccccc3s1)CCN(C)C2,5 µM (active)
5,CC(=O)Nc1sc2c(c1-c1nc3ccccc3s1)CCN(C(C)=O)C2,5 µM (active)
6,CC(=O)Nc1sc2c(c1-c1nc3ccccc3s1)CCCNC2,7 µM (active)
7,CC(=O)Nc1sc2c(c1-c1nc3ccccc3s1)CN(C(C)C)C2,4 µM (active)
8,CC(=O)Nc1sc2c(c1-c1nc3ccccc3s1)CCN(C(C)C)C2,19 µM (active)
9,CC(=O)Nc1sc2c(c1-c1nc3ccccc3s1)CCNC2,5 µM (active)
10,CC(=O)Nc1sc2c(c1-c1nc3ccccc3s1)CCS(=O)(=O)C2,77 µM (active)
11,O=C(Nc1sc2c(c1-c1nc3ccccc3s1)CCNC2)C(F)F,4 µM (active)
12,CC(=O)Nc1sc2c(c1-c1nc3ccccc3s1)CCN(C(C)C)CC2,13 µM (active)
